High-throughput results: PubChem, National Center for Advancing Translational Sciences (NCATS)
The list is not random: actives were taken first. Their share in the collection is about 13%.
Shiga toxin inh: A qHTS for Small Molecule Inhibitors of Shiga Toxin; Vero cells, Shiga toxin protein synthesis inhibition reporter; inhibition, % at 38.7 µM; 9.2% of 290,000 active; in the data active means inhibition mostly above about 28%, no sharp cut-off; inactive means mostly below about 43%
CHX counter: Cycloheximide Counterscreen for Small Molecule Inhibitors of Shiga Toxin; AID 2314, 2010; cell reporter, cycloheximide protein synthesis inhibition counterscreen; 12% of 300,000 active; max response, %; in the data active means max response mostly above about 13%, no sharp cut-off; inactive means mostly below about 14%; further: read at 38.3 µM for the half of the compounds with a filed dose
HCV inh: qHTS Assay for Inhibitors of Hepatitis C Virus (HCV) | 3.4% of 340,000 active | Huh7.5.1 HCVcc-Cre infection, luciferase reporter, 44 h | Potency, µM (titrated, usually from 41.8 µM), actives largely listed as inhibitors; active means well fitted inhibition curve with a large enough effect; inconclusive means small, poorly fitted or top-dose-only effect, or another doubt; inactive means no such curve, though single readings can be large or run the other way
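Luciferase read-out (15 sec integration) after a 15 min room-temperature substrate step quantifies HCVcc-Cre infection. Cells, 1,000 per well, had compound added 4 h post-plating, then virus at ~0.5 moi, and were cultured 44 h.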
Lassa entry inh: qHTS for Inhibitors of binding or entry into cells for Lassa Virus; Lassa virus pseudotype entry inhibition, cell reporter; Potency, µM (doses to about 37.9 µM), actives largely listed as inhibitors; 1.2% of 300,000 active; calls by dose curve; tested in HEK293 cells; further: nearly all actives have a fitted effect of over 50% in size
MARV entry inh: qHTS for inhibitors of binding or entry into cells for Marburg Virus; 1.8% of 300,000 active; Potency, µM (highest dose often 37.8 µM), hits mostly inhibitors; Marburg virus pseudotyped entry inhibition, cell reporter; calls by dose curve; tested in HEK293 cells
FMDV antiviral: High Throughput Screening for Foot and Mouth Disease Virus Antivirals | FMDV antiviral cell-based qHTS | Potency, µM (highest dose often 57.9 µM), usual class: inhibitors | 1.2% of 410,000 active | AID 1159524, 2015; calls by dose curve; tested in HEK293T cells; further: read-out not given here; nearly all actives have a fitted effect of over 45% in size
Numbers stand for hits; 0 = inactive; ? = inconclusive; - = not tested or not shown; + = active, no number; ! = not confirmed by another sample; [ ] = dose if it differs, or a comment.

SMILES	Shiga toxin inh	CHX counter	HCV inh	Lassa entry inh	MARV entry inh	FMDV antiviral
Cc1ccc(-c2c(C)n3c4c(=O)n(C)c(=O)n(C)c4nc3n2CCO)cc1	-	-	-	?	-	17.8µM
CCCc1c(C)c2ccc(OCC(C)=O)cc2oc1=O	93.7	48.6	0	0	0	0
O=C(CSc1ccccn1)Nc1cccc([N+](=O)[O-])c1	34	32	0	0	0	0
CCOC(=O)c1sc(N)c(C#N)c1CSc1nnc(C2CC2)n1N	0	0	0	0	0	0
Cc1cc(CNCc2cn(C)nc2-c2ccc(Oc3ccccc3)cc2)on1	0	17	?	?	0	?
C=CCOc1ccc(/C=C/C(C)=N\O)cc1	85	50	0	0	0	0
COc1cc2c(cc1OC)CN(S(=O)(=O)/C=C/c1ccccc1)CC2	0	0	0	1.3µM	?	0
COc1ccc(N2Nc3n[nH]c(N)c3N2)cc1	58	43	0	0	0	0
COc1cccc(-c2nc(-c3ccccc3)no2)c1	63.0	36.7	0	14.1µM	?	0
Cc1cc(C)[n+]2[nH]c(N)c(N=Nc3ccccc3)c2n1	58	17	0	0	0	0
COc1ccc(/C=N/OCC(=O)NCC(C)C)c(OC)c1	0	0	0	0	0	0
CCOC(=O)c1cnc2c(OC)cccc2c1Nc1cccc(O)c1	-	-	-	0	0	25.1µM
CC(=O)NC(CC(C)C)C(=O)NC(CO)C(=O)NC(CCC(=O)O)C(=O)NC(C)C(=O)NC(CC(C)C)C(N)=O (centres undefined)	-	-	0	-	-	0
COc1ccc(OCc2cc(C(=O)N3CCCCCCC3)no2)c(Cl)c1	60.9	40.2	0	0	0	0
C=CCNC(=O)c1c(Br)cnn1-c1ccc(C)cc1	58.7	45.0	0	0	?	0
CCc1ccc(NS(=O)(=O)c2ccc3c(c2)CCN3C(=O)CCC(=O)O)cc1	0	0	0	0	?	0
CCCN(CC(=O)Nc1ccccc1OC)C(=O)CSc1ccc(Br)cc1C	-	-	10µM	-	-	0
CCNc1oc(COc2cccc(C)c2)nc1C#N	0	23	0	0	?	0
CC(/C=N/NC(=O)c1cccnc1)=C\c1ccco1	0	13.9	0	?	0	-
CCn1c2ccccc2c2cc(NC(=O)c3cccc(OC)c3OC)ccc21	0	0	?	?	0	0
CCn1cc([N+](=O)[O-])c(C(=O)N2N=C(c3cccc4ccccc34)CC2c2ccccc2O)n1 (centres undefined)	0	0	11µM	?	?	?
Cc1ccc(NC(=O)Nc2nc3ccc(S(C)(=O)=O)cc3s2)cc1	-	-	?	0	0	0
C/C(CC(=O)Nc1cccc(Cl)c1Cl)=N\NC(=O)C(=O)N1CCCC1	0	0	0	0	0	0
O=C(Nc1ccc2c(c1)OCO2)C1CCCN(S(=O)(=O)c2cccs2)C1 (centres undefined)	0	0	0	0	0	?
CCOc1cc(CNC2CCCC2)cc(Cl)c1OCc1ccc(F)cc1	0	0	4µM	?	5.8µM	-
SMILES	Shiga toxin inh	CHX counter	HCV inh	Lassa entry inh	MARV entry inh	FMDV antiviral
CCOC(=O)N1CCN(C(=O)CCSc2ccccc2)CC1	85	54	0	?	0	0
O=[N+]([O-])c1cccnc1N1CCC(c2cc(-c3cccc(C(F)(F)F)c3)n[nH]2)CC1	0	0	?	?	?	0
O=C(/C=C/Nc1ccc(Br)cc1F)c1ccco1	0	0	0	2.2µM	1.4µM	10µM
Nc1ccccc1Nc1cc(-c2cccc(Cl)c2)nn1-c1ccccc1	+	20	0	0	0	0
COc1ccc(NC(=O)C[C@H]2C(=O)N(Cc3ccccc3)C[C@@H]2Cc2ccccc2)cc1	-	-	-	?	-	0
Oc1ccc(/C=N/NC(=S)Nc2cccnc2)c(O)c1	52	29	?	?	?	0
CCCCNC(=O)C1CCN(S(=O)(=O)CCC)CC1	-	-	-	0	-	0
O=C(O)c1cccc([N+](=O)[O-])c1C(=O)Nc1ccc2ccccc2c1	0	19.6	0	-	-	0
COc1ccc(C(=O)Nc2ccc(C)cn2)cc1S(=O)(=O)N1CCCc2ccccc21	-	-	4.5µM	?	0	0
CCN(c1ccccc1)S(=O)(=O)c1ccc(NC(=S)NC(=O)c2cccs2)cc1	30.3	0	10µM	?	?	?
Cc1ccc(N2CN=C3SCC(=O)N3C2)cc1C	0	21.9	0	-	-	0
CCOc1ccc(NC(=O)CSc2nc3ccccc3nc2N2CCOCC2)cc1	0	0	0	0	?	0
Cc1csc(NC(=O)CSc2nnc(C)c(=O)n2N)n1	0	0	0	0	0	0
Cc1nc2ccc(OC(=O)c3ccccc3)cc2s1	0	13.5	0	-	-	0
N=c1n(CCN2CCCCC2)c2ccccc2n1CC(O)COc1ccccc1 (centres undefined)	0	0	11.2µM	?	?	39.8µM!
Oc1ccc(/C=N/Nc2ccc3ccccc3c2)c(O)c1	44	31	?	?	0	0
C/C(CC(=O)Nc1cc(C)ccn1)=N\NC(=O)c1cccc(F)c1	110	31	0	0	?	0
COc1ccc(C2CC(=O)c3ccccc3O2)cc1 (centres undefined)	0	41	0[8.37 µM]	0	0	0
COCCN1C(=O)c2cc(C(=O)Nc3cccc(F)c3)ccc2C1Nc1cccc(F)c1 (centres undefined)	0	0	?	?	0	0
CCN1C(=O)c2ccccc2S(=O)(=O)c2ccc(C(=O)N3CCOCC3)cc21	0	0	0	-	-	0
O=C(NC1CCCCCCC1)c1ccccc1O	75	31	0	0	?	0
O=C(NNC(=O)c1cccc2ccccc12)c1ccc(F)cc1	-	-	0	0	?	0
O=C1CCCC/C1=N\Nc1ccc(C2CCCCC2)cc1	64.5	38.7	-	-	-	-
CCOC(=O)C1=C(C)NC(=O)NC1c1ccc(-c2ccc(Cl)cc2)o1 (centres undefined)	0	0	?	0	?	?
O=C(CN(Cc1ccco1)C(=O)CNS(=O)(=O)c1ccc(F)cc1)NCc1ccco1	0	0	0	0	0	0
SMILES	Shiga toxin inh	CHX counter	HCV inh	Lassa entry inh	MARV entry inh	FMDV antiviral
COc1ccc(CNC(=O)CN(c2cccc([N+](=O)[O-])c2)S(C)(=O)=O)cc1	0	0	0	0	0	0
CCCCC1Cc2[nH]c(=S)[nH]c(=O)c2C(c2ccc(C(C)C)cc2)O1 (centres undefined)	-	-	-	-	-	0
NC(=O)C1CCN(C(=O)CCSc2ccccc2)CC1	44	20	?	0	0	0
O=C(CCOc1ccccc1)Nc1ccccc1	0	27	0	0	?	0
Cc1ccc(CSc2ncnc3ccccc23)cc1	0	21	0	0	0	0
Cc1nc2ccccc2c2oc(C(=O)N3CCC(N4CCCCC4)CC3)cc12	0	0	0	0	0	0
